Data taken from ChEMBL document CHEMBL4808148, “HDAC6 screening dataset using tau-based substrate in an enzymatic assay yields selective inhibitors and activators” (2021).
Out of some 5,600 compounds screened, about 390 (7%) showed an effect of 50% or more. The entries come from a sample that favours strong results as a whole. Non-standard residues stand in square brackets, D forms with d. Residues, ends and D or L forms follow the SMILES beside them. *: point of attachment. dPhe(4-NHCONH2) = NC(=O)Nc1ccc(C[C@@H](N)C(=O)O)cc1; Dihydroorotyl(S) = O=C1C[C@@H](C(=O)*)NC(=O)N1; dPhe(4-Cl) = N[C@H](Cc1ccc(Cl)cc1)C(=O)O; Phe(4-NH2) = Nc1ccc(C[C@H](N)C(=O)O)cc1; d2Nal = N[C@H](Cc1ccc2ccccc2c1)C(=O)O; Lys(iPr) = CC(C)NCCCC[C@H](N)C(=O)O; d3Pal = N[C@H](Cc1cccnc1)C(=O)O

Target: T1, Protein deacetylase HDAC6 (Homo sapiens) (UniProt Q9UBN7)
T1 sequence (whole entry): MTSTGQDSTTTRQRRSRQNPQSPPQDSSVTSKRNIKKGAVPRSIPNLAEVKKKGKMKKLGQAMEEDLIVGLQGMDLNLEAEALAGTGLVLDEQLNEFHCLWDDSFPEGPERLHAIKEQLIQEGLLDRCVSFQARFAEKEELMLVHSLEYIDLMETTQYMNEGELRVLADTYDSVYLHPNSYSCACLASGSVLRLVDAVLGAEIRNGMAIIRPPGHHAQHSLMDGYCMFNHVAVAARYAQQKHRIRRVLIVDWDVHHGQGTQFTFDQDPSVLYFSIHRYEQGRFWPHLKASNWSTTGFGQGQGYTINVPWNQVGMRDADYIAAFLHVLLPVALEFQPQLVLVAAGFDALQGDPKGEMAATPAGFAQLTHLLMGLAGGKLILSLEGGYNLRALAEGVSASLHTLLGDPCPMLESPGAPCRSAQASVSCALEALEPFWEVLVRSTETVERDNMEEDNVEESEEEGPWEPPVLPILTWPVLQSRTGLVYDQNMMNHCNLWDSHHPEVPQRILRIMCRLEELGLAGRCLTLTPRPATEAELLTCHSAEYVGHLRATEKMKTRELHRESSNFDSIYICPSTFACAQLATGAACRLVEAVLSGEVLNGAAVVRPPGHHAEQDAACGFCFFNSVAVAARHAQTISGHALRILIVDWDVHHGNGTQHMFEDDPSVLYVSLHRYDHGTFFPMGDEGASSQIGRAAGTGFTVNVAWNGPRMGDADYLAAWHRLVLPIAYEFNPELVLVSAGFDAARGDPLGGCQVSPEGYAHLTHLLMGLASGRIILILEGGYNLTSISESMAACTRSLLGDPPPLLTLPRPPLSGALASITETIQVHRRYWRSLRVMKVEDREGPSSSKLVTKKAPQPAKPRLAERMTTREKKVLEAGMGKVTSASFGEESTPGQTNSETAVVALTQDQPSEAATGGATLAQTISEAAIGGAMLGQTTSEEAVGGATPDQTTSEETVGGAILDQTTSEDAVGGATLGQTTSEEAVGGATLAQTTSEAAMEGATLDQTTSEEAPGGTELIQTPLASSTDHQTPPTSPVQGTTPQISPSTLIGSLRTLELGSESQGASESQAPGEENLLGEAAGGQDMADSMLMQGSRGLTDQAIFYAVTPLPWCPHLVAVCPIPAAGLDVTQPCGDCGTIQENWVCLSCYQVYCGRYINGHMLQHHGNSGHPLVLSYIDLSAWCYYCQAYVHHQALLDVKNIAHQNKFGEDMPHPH
Settings: at 10 µM

Row | SMILES | inhibition
1 | O=C(O)CCCCCCCC(=O)O | 29.8%
2 | Cc1ccc(C(=O)Nc2cccc(C(F)(F)F)c2)cc1Nc1nc(-c2cccnc2)nc2c1cnn2C | 17.5%
3 | CC(C)[C@@H]1CC[C@@H](C)C[C@@H]1P(=O)(c1ccccc1)c1ccccc1 | -9.96%
4 | C=C[C@@H]1C[C@]1(NC(=O)[C@@H]1C[C@@H]2CN1C(=O)[C@H](C(C)(C)C)NC(=O)O[C@@H]1C[C@H]1CCCCCc1nc3ccc(OC)cc3nc1O2)C(=O)NS(=O)(=O)C1CC1 | 0.36%
5 | CCCCCCCCCCCCCCCCCCCCCCCCCCCCO | 3.55%
6 | Cc1cccc(COc2cccc(/C=C3\C(=O)NN(c4ccccc4)C3=O)c2)c1 | 6.83%
7 | CCC(C)(C)c1ccc(CC(C)CN2C[C@@H](C)O[C@@H](C)C2)cc1 (some centres undefined) | -1.12%
8 | c1ccc(COCCCc2c[nH]cn2)cc1 | 20.5%
9 | CCc1cc(C(C)=O)c(O)cc1OCCCCCC(C)(C)c1nn[nH]n1 | 8.67%
10 | COC(=O)c1ccccc1COc1ccccc1[N+](=O)[O-] | 35.8%
11 | CCc1cncnc1N1CCN(Cc2nc3cc(C(F)(F)F)ccc3[nH]2)CC1 | 2.81%
12 | O=[N+]([O-])c1ccc2c(c1)S(=O)(=O)C=C2 | 20.7%
13 | COc1ccc(-c2coc3cc(O)cc(O)c3c2=O)cc1 | 100%
14 | COc1cc2c(cc1NS(=O)(=O)c1ccc(Br)cc1C)n(C)c(=O)n2C | 19.4%
15 | CC12CCC(C(=O)N(CCCCN3CCN(c4ccccn4)CC3)C1=O)C2(C)C (centres undefined) | 4.93%
16 | CC(=O)/N=c1/sc(S(N)(=O)=O)nn1C | -2.26%
17 | Cc1ccc(N2CCN(CCC3NC(=O)c4ccccc43)CC2)cc1C (centres undefined) | 0.62%
18 | O=C(N/N=C/c1ccc(O)c(O)c1)c1cc2ccccc2cc1O | 59.7%
19 | Cc1cc(C)c2c(c1)[C@@H](N(Cc1cc(C(F)(F)F)cc(C(F)(F)F)c1)c1nnn(C)n1)CCCN2C[C@H]1CC[C@H](C(=O)O)CC1 | 4.11%
20 | COC(=O)[C@H](NC(=O)c1cc(-c2ccccc2)nc2ccccc12)c1ccccc1 | 30.8%
21 | O=c1[nH]c2cc(C(F)(F)F)c(N3CCOCC3)cc2n(CP(=O)(O)O)c1=O | 1.79%
22 | Cc1cc(N)c2ccccc2[n+]1CCCCCCCCCC[n+]1c(C)cc(N)c2ccccc21 | -8%
23 | CS(=O)(=O)Nc1ccc([N+](=O)[O-])cc1Oc1ccccc1 | 1.72%
24 | Clc1cccc(Cl)c1CSc1nnc(-c2cnccn2)s1 | 65.2%
25 | CC(=O)N[C@H](Cc1ccc2ccccc2c1)C(=O)N[C@H](Cc1ccc(Cl)cc1)C(=O)N[C@H](Cc1cccnc1)C(=O)N[C@@H](CO)C(=O)N[C@@H](Cc1ccc(NC(=O)[C@@H]2CC(=O)NC(=O)N2)cc1)C(=O)N[C@H](Cc1ccc(NC(N)=O)cc1)C(=O)N[C@@H](CC(C)C)C(=O)N[C@@H](CCCCNC(C)C)C(=O)N1CCC[C@H]1C(=O)N[C@H](C)C(N)=O (Ac-[d2Nal][dPhe(4-Cl)][d3Pal]S[Phe(4-NH2)](Dihydroorotyl(S))[dPhe(4-NHCONH2)]L[Lys(iPr)]P[dA]-NH2) | 33.2%

Row | SMILES | inhibition
26 | CCCC(=O)C1CCN(c2ncnc3c2CN(C(=O)c2ccc(-c4ccccc4)cc2)CC3)CC1 | 2.41%
27 | CC(N)(C(=O)O)c1ccc(-c2nnn[nH]2)cc1 (centres undefined) | -2%
28 | c1ccc(CNCc2ccc(CN3CCCNCCNCCCNCC3)cc2)nc1 | -1.23%
29 | CC(=O)c1ccc2c(c1)N(CCCN1CCC(CCO)CC1)c1ccccc1S2 | 76.9%
30 | CCCCCCCC/C=C\CCCCCCCC(=O)N[C@@H](CO)Cc1ccc(O)cc1 | 27.9%
31 | C#Cc1cccc(Nc2ncnc3cc(OCCOC)c(OCCOC)cc23)c1 | 32.3%
32 | CSc1ccc2c(c1)N(CCC1CCCCN1C)c1ccccc1S2 (centres undefined) | 21.9%
33 | O=C(/C=C/c1ccccc1)NCCO | 81.5%
34 | CC(C)Cc1ccc(C(C)C(=O)NO)cc1 (centres undefined) | 49.7%
35 | O=C(O)CCCCCCCCC(=O)O | 0.61%
36 | NC(=O)c1sc(-c2ccsc2)cc1N | 101%
37 | Nc1ccc(O)c(C(=O)O)c1 | 0.62%
38 | CCN1C(=O)NC(c2ccccc2)C1=O (centres undefined) | 22.6%
39 | COc1ccccc1CC(=N)N1C[C@@H]2C(=O)CCC(c3ccccc3)(c3ccccc3)[C@@H]2C1 | 5.85%
40 | NS(=O)(=O)c1nn2cc(-c3ccccc3)nc2s1 | 96.2%
41 | CN1CCN(c2ccc(Nc3ncc4cc(C#N)c(=O)n(C5CCCC5)c4n3)cc2)CC1 | -8.66%
42 | CN1[C@@H]2CC[C@H]1C[C@@H](OC(=O)c1c[nH]c3ccccc13)C2.CN1[C@@H]2CC[C@H]1C[C@H](OC(=O)c1c[nH]c3ccccc13)C2 | 2.5%
43 | CNc1ncc2cc(-c3cc(NC(=O)NCCC(C)(C)C)c(F)cc3C)c(C)nc2n1 | 12.4%
44 | CC(=O)c1cc2c(o1)C(=O)c1ccccc1C2=O | 25.7%
45 | CC(C)NC(=O)N1CC[C@H](NC2=Nc3cc(F)ccc3N(CC(F)F)c3ccc(Cl)cc32)C1 | 29.2%
46 | COC(=O)Nc1nc2cc(SC(C)C)ccc2[nH]1 | 79.4%
47 | COc1c2occc2c(OC)c2c(=O)cc(C)oc12 | -5.99%
48 | C/N=c1/nc(-c2ccccc2)n(-c2ccccc2)s1 | 83.4%
49 | O=c1[nH]cnc2nc[nH]c12 | 57.8%
50 | Nc1nc(N)c2nc(-c3cccc(O)c3)cnc2n1 | 88.7%

Row | SMILES | inhibition
51 | CCOc1ccc2nc(S(N)(=O)=O)sc2c1 | 25.8%
52 | Cn1c(NCCN(CCO)CCCc2ccc([N+](=O)[O-])cc2)cc(=O)n(C)c1=O | 7.31%
53 | CN1C(=O)C(F)=C[C@]2(C)[C@H]3CC[C@]4(C)[C@@H](C(=O)NCc5nc6cccnc6[nH]5)CC[C@H]4[C@@H]3CC[C@@H]12 | -0.34%
54 | NC(=O)C[C@H](N)C(=O)O | 16.2%
55 | Nc1ccc2cc3ccc(N)cc3nc2c1 | 6.02%
56 | CCN(CC)CCOC(=O)C1(c2ccc([N+](=O)[O-])cc2)CCCC1 | 17.3%
57 | COc1c(OCCCN2CCOCC2)ccc2c1N=C(NC(=O)c1cnc(N)nc1)N1CCN=C21 | 8.29%
58 | CCCn1c(=O)[nH]c(=O)c2nc[nH]c21 | 9.19%
59 | O=C(O)c1nc(=O)[nH]c(=O)[nH]1 | -2.71%
60 | C[C@H](NC(=O)Cc1cc(F)cc(F)c1)C(=O)N[C@H](C(=O)OC(C)(C)C)c1ccccc1 | 17.3%
61 | O=c1cc(N2CCOCC2)nc2c3ccccc3ccn12 | 33.6%
62 | O=[N+]([O-])c1cnc(Sc2nnc(O)n2-c2ccc3c(c2)OCCO3)s1 | 11.2%
63 | Cc1c(OCc2cccc(-c3ccc(C(=O)O)cc3)c2)cc2c(c1C)C(=O)C(C1CCCC1)C2 (centres undefined) | -0.56%
64 | COC(=O)C1=C(C)NC(C)=C(C(=O)O[C@@H]2CCCN(Cc3ccccc3)C2)[C@@H]1c1cccc([N+](=O)[O-])c1 | 16.7%
65 | COc1ccc([C@@H]2CC(=O)c3c(O)cc(O)cc3O2)cc1O | 94.9%
66 | O=C(O)c1cc(O)c2c(c1)[C@@H]([C@H]1c3cc(C(=O)O)cc(O)c3C(=O)c3c(O[C@H]4O[C@H](CO)[C@@H](O)[C@H](O)[C@H]4O)cccc31)c1cccc(O[C@H]3O[C@H](CO)[C@@H](O)[C@H](O)[C@H]3O)c1C2=O | 17.7%
67 | COc1cc2c(cc1OC)-c1cc3nc4ccccc4nc3n1C(C)(C)C2 | 19.3%
68 | CCCCCCCCNC(=O)/C(C#N)=C/c1cn(CCCN(C)C)c2ccccc12 | 7.03%
69 | CC(C)[C@H](C(=O)Nc1ccc(C(=O)NO)cc1)c1ccccc1 | 101%
70 | O=C(O)c1ccccc1Nc1cccc(OCc2ccc3ccccc3n2)c1 | 14.8%
71 | O=C1Cc2c([nH]c3ccc(Br)cc23)-c2ncccc2N1 | 84.9%
72 | COc1ccc(Nc2ncnc3ccc(OC)cc23)cc1 | 27.1%
73 | CCOC(=O)[C@H](CCc1ccccc1)N[C@@H](C)C(=O)N1[C@H](C(=O)O)C[C@H]2CCCC[C@@H]21 | 3.93%
74 | CN1CCN2c3c(cccc31)[C@@H]1CN(CCCC(=O)c3ccc(F)cc3)CC[C@@H]12 | -3.09%
75 | CC(C)c1cc(-c2n[nH]c(=O)n2-c2ccc3c(ccn3C)c2)c(O)cc1O | 29.4%

Row | SMILES | inhibition
76 | COC(=O)Nc1ccc2[nH]cc(CCNC(C)=O)c2c1 | 44.5%
77 | NS(=O)(=O)c1cc2c(cc1Cl)NC(CC1CCCC1)NS2(=O)=O (centres undefined) | 9.09%
78 | C[C@@H](O)[C@H]1C(=O)N2C(C(=O)O)=C(S[C@@H]3CN[C@H](C(=O)Nc4cccc(C(=O)O)c4)C3)[C@H](C)[C@H]12 | 29.2%
79 | Cc1cc2nc3ccc(N(C)C)cc3[s+]c2cc1N | 60.9%
80 | COc1cc(COc2cc(N)c(Cl)cc2C(=O)CCC2CCN(CCNS(C)(=O)=O)CC2)cc(OC)c1 | 28.1%
81 | CCN1CCCC1CNC(=O)c1cc(S(=O)(=O)CC)c(N)cc1OC (centres undefined) | -7.98%
82 | CO/N=C(/C(=O)N[C@@H]1C(=O)N2C(C(=O)O)=C(CSc3nc(=O)c(O)nn3C)CS[C@H]12)c1csc(N)n1 | -3.44%
83 | CSc1ccc(OCc2ncc([N+](=O)[O-])n2C)cc1 | 57.1%
84 | COc1ccc2c(C)nc(Nc3nc(C)c(C)c(O)n3)nc2c1 | 20.5%
85 | O=C(O)/C=C/c1ccc(-c2ccc(O)c(C34CC5CC(CC(C5)C3)C4)c2)cc1 | 30.5%
86 | CCN(CC)CCCN(c1ccccc1)C1Cc2ccccc2C1 | 9.47%
87 | CCC[C@H](NC(=O)[C@@H]1[C@H]2CCC[C@H]2CN1C(=O)[C@@H](NC(=O)[C@@H](NC(=O)c1cnccn1)C1CCCCC1)C(C)(C)C)C(=O)C(=O)NC1CC1 | -8.83%
88 | Cc1ccc(-c2cn3c4c(sc3n2)CCCC4)cc1 | 98%
89 | Cc1c(Cn2c(C)nc3c(C(=O)O)cc(N4CCOCC4)cc32)cccc1C(F)(F)F | 13.4%
90 | CCN(CC)c1ccc(/C=N/NC(=O)c2ccc(O)cc2)cc1 | 80%
91 | OC[C@H]1OC(O)[C@H](F)[C@@H](O)[C@H]1O (some centres undefined) | -0.45%
92 | c1ccc(Cn2c(-c3ccc(OC[C@H](C4CCNCC4)n4c(-c5ccccc5)nc5ccccc54)cc3)nc3ccccc32)cc1 | 5.68%
93 | COc1cccc(OC)c1OCCNCC1COc2ccccc2O1 (centres undefined) | -6.9%
94 | C=Cc1cc(O)cc2nc(-c3ccc(O)c(F)c3)oc12 | -4.14%
95 | O=C(O)CNC(=O)c1ccccc1 | 17.6%
96 | O=C1C(O)=C(O)C(=O)C(O)=C1O | 1.19%
97 | COc1cc2ncnc(Nc3ccc(Oc4ccccc4)cc3)c2cc1OC | 1.72%
98 | O=C(/C=C/C=C/c1ccc2c(c1)OCO2)N1CCCCC1 | 115%
99 | N=C1NC(=O)/C(=C/c2ccc(O)cc2)S1 | 28.8%
